This note sets out measurements from PubChem BioAssay AID588689 (Southern Research Specialized Biocontainment Screening …, 2011).

In this assay the target is Genome polyprotein (Dengue virus type 2 (strain 16681-PDK53)) (UniProt P29991). Description: Dengue-2 NS5 methyltransferase inhibitors, primary screen, biochemical, confirmation dose response (AID 588689). The following applies: Dengue-2 NS5 methyltransferase capping enzyme assay, at 25 µM, stronger effect = higher value.
The mark [1] stands for this setting: measured here: pilot screen replicate inhibition.

Several values for one entry are separate records, joined by “and”; a condition that tells them apart may be missing. Identical values can stand only once. Out of some 340,000 compounds screened, about 1,000 (0.29%) were called active. No stated cut-off is given here; in the data, inconclusive means inhibition above about 29% without an active follow-up result; inactive means below that. Only a sample is shown. Measured potencies and affinities stand elsewhere.

Turning to `O=C(O)c1cc2ccccc2c(N=Nc2cccnc2)c1O`, the inhibition was 0.81% (inactive).

In the case of `O=C(O)c1cc(N=Nc2c(O)ccc3ccccc23)cc(C(=O)O)c1`, the inhibition was 20.4% (inactive).

As to `CN(Cc1ccccc1)S(=O)(=O)c1ccc(Cl)c(C(=O)N2CCC(C(N)=O)CC2)c1`, the inhibition was 4.28% (inactive).

On to `Cc1cccc(Cc2nnc(CCC(=O)N(C)CCc3ccccc3)o2)c1`, for which the inhibition is 10.8% (inactive).

On to `CN(C)C(=O)Cn1cc(S(=O)(=O)Cc2ccccc2)c2ccccc21`, for which the inhibition is -2.66% (inactive).

On to `CCCCNC(=O)c1sc(=S)n2c1[nH]c(=O)c1ccccc12`, for which the inhibition is 10.2% (inactive).

For `O=C(NCc1ccco1)c1sc(=S)n2c1[nH]c(=O)c1ccccc12`, the inhibition was 0% (inactive).

For `Nc1ccc(Nc2ccccc2)c(S(=O)(=O)O)c1`, the inhibition was 54.5% (inactive).

Turning to `Cc1ccc(S(=O)(=O)c2cc(Nc3ccccc3)ccc2O)cc1`, the inhibition was 8.82% (inactive).

Consider `CN(C)c1ccc2cc(S(=O)(=O)O)cc(O)c2c1`, for which the inhibition was 81.6% (inactive).

For the molecule `O=S(=O)(O)c1cc(O)c2ccc(Nc3ccccc3)cc2c1`, the inhibition is 8.94% (inactive).

Turning to `O=S(=O)(O)c1cccc(N=Nc2c(O)ccc3ccccc23)c1`, the inhibition was 1.57% (inactive).

Regarding `CC(=O)Nc1ccc2c(O)cc(S(=O)(=O)O)cc2c1`, the inhibition is -7.72% (inactive).

Turning to `Nc1ccc(C(=O)Nc2ccc3c(O)cc(S(=O)(=O)O)cc3c2)cc1`, the inhibition was 4.28% (inactive).

As to `Nc1cc(S(=O)(=O)O)cc2ccc(S(=O)(=O)O)cc12`, the inhibition is 7.17% (inactive).

`CN(C)/C=C1\NC(=S)N(c2ccc(Cl)cc2)C1=O`: the inhibition was -20.4% (inactive).

Regarding `Cc1ccc(S(=O)(=O)N2CCN(Cc3csc(C)n3)CC2)cc1`, the inhibition is 2.27% (inactive).

For `CC(C)CN(C(=O)COC(=O)CSc1ccc(Br)cc1)C1CCS(=O)(=O)C1` (stereo not given), the inhibition is -3.62% (inactive).

Consider `COc1cc(C=O)ccc1OCCOCCOc1ccc(Cl)cc1Cl`, for which the inhibition is -6.82% (inactive).

Regarding `Nc1cccc2cc(S(=O)(=O)O)ccc12`, the inhibition was 13.9% (inactive).

With `Nc1cccc2c(O)cccc12`, the inhibition was 6.13% (inactive).

Regarding `O=C1c2ccccc2-c2n[nH]c(=O)c3ccc(N4CCCCC4)c1c23`, the inhibition was -9.35% (inactive).

Turning to `O=C1c2ccccc2-c2nccnc21`, the inhibition is 1.62% (inactive).

For `C=CCNC(=S)N/N=C/c1ccccc1OCCOc1ccccc1`, the inhibition is 2.29% (inactive).

With `CCN(CC)C(=O)CCSc1nnc(-c2ccncc2)o1`, the inhibition is -3.83% (inactive).

With `Cc1ccc(OCC(=O)N[C@@H](C)c2nnc3ccccn23)cc1C`, the inhibition was -6.18% (inactive).

`O=C(COC(=O)c1cccc(F)c1)Nc1cccc(S(=O)(=O)N2CCOCC2)c1`: the inhibition is -5.49% (inactive).

`COc1ccc(NC(=O)C2CCC(CNc3c(N4CCC(C)CC4)c(=O)c3=O)CC2)cc1OC` (stereo not given): the inhibition was -6.26% (inactive) and 8.76% (inactive).

Regarding `COc1ccc(C(=O)NNc2ccccc2)cc1`, the inhibition is 4.46% (inactive).

For `O=C(NNc1ccccc1)c1ccccc1`, the inhibition is -0.81% (inactive).

With `Cn1c(=O)[nH]c(=O)c2c1nc(N1CCOCC1)n2CCN1CCOCC1`, the inhibition was 1.62% (inactive).

As to `COc1cc(C(=O)Nc2scc(-c3ccc(C)cc3)c2C(=O)O)cc(OC)c1OC`, the inhibition is 3.47% (inactive).

As for `COc1ccc(-c2csc(NC(=O)c3cccs3)c2C(=O)O)cc1OC`, the inhibition is -3.65% (inactive).

`Cc1ccccc1C(=O)Nc1scc(-c2ccc(Br)cc2)c1C(=O)O`: the inhibition is 22.5% (inactive).

With `O=C(Nc1scc(-c2cccs2)c1C(=O)O)c1cccs1`, the inhibition was 22.9% (inactive).

Turning to `COc1cc(C(=O)Nc2scc(-c3ccccc3)c2C(=O)O)cc(OC)c1OC`, the inhibition is 14.7% (inactive).

In the case of `COc1ccc(-c2csc(NC(=O)c3ccccc3F)c2C(=O)O)cc1`, the inhibition was 11.1% (inactive).

In the case of `Cc1ccc(Cn2ccc(NC(=O)c3cc(-c4ccc(Cl)cc4)on3)n2)cc1`, the inhibition is -1.39% (inactive).

On to `Oc1ccccc1C1OCC2(CO1)COC(c1ccccc1O)OC2` (stereo not given), for which the inhibition was 1.95% (inactive).

On to `COc1cccc(-c2c(-c3cc(OC)cc(OC)c3)n(C)c3ccc(-c4ccc(OC)nc4)cc23)c1`, for which the inhibition is 2.45% (inactive).

Consider `COC(=O)[C@@H](NC(=O)/C=C/c1ccc(OC)cc1)C(C)C`, for which the inhibition is -9.35% (inactive).

For the molecule `COc1ccc(NC(=O)N(C)C[C@@H]2OCc3cn(nn3)CCCC(=O)N([C@H](C)CO)C[C@H]2C)cc1`, the inhibition is -1.7% (inactive).

`COc1ccccc1CNC(=O)CN(CCc1ccccc1)S(C)(=O)=O`: the inhibition was -7.36% (inactive).

For `COc1ccc(NS(=O)(=O)c2cc(NC(=O)c3sccc3C)ccc2N2CCOCC2)cc1`, the inhibition was 0.57% (inactive).

As to `CC(=O)c1ccc(N2CCN(S(=O)(=O)c3c(C(=O)N4CCCCC4)c(C)n(C)c3C)CC2)cc1`, the inhibition is -2.71% (inactive).

As for `Fc1cccc(Cl)c1CN1CCN(c2nc3ccccc3s2)CC1`, the inhibition was -4.55% (inactive).

For `CCn1c(/C=N/c2nc3ccccc3n2C)nc2ccccc21`, the inhibition was -0.7% (inactive).

With `COc1ccc(O)c(/C=N/c2nc3ccccc3n2C)c1`, the inhibition was 3.47% (inactive).

In the case of `Cc1csc2c(=O)n3c(nc12)CCCCC3`, the inhibition was -3.21% (inactive).

For `Cc1ccc(Sc2ccc(/C=C3/C(=O)NN(c4ccccc4)C3=O)o2)cc1`, the inhibition was -2.65% (inactive).

Regarding `CCN1C(=O)N/C(=C/c2ccc(Sc3ccc(C)cc3)o2)C1=O`, the inhibition is -2.74% (inactive).

As for `O=C(COC(=O)/C=C/c1ccco1)NC1CCCCC1`, the inhibition was -4.04% (inactive).

`CC(=O)Nc1ccc(C(=O)CSc2nnc(-c3ccccc3F)n2CCc2ccccc2)cc1`: the inhibition was -4.64% (inactive).

Turning to `C[C@@H](C[C@@H](O)[C@H](O)C(C)(C)O)[C@@H]1CC[C@]2(C)C3=CC[C@H]4C(C)(C)C(=O)CC[C@]4(C)[C@H]3CC[C@@]12C`, the inhibition was -3.21% (inactive).

Take `O=C(COC(=O)c1cc(Br)ccc1O)NNC(=O)c1cccs1`: the inhibition is 0% (inactive).

Take `CNc1ncnc(Sc2nc(N)nc3nc[nH]c23)c1[N+](=O)[O-]`: the inhibition is -30.9% (inactive).

With `Nc1nc(SCc2ccccc2)c2[nH]cnc2n1`, the inhibition is -9.52% (inactive).

On to `CC(C)C(NS(=O)(=O)c1cccc(C(F)(F)F)c1)C(=O)N1CCc2ccccc2C1` (stereo not given), for which the inhibition is -4.98% (inactive).

As for `CCn1c(SCC(=O)NNC(=O)c2ccc(C)cc2)nnc1C(C)C`, the inhibition was 7.12% (inactive).

On to `Nc1ccc(N2CCOCC2)c2nonc12`, for which the inhibition is 45.2% (inactive).

Consider `Nc1ccc(N2CCCCC2)cc1N1CCCCC1`, for which the inhibition is 25.7% (inactive).

In the case of `O=C1C2CCCN2C(=S)N1c1ccccc1` (stereo not given), the inhibition was -3.27% (inactive).

Consider `COc1ccccc1-c1cc(N)n[nH]1`, for which the inhibition was 2.4% (inactive).

As for `CC1CC(C)CN(C(=O)/C=C/c2ccc([N+](=O)[O-])s2)C1` (stereo not given), the inhibition was -5.44% (inactive).

As to `Cc1ccc(/C=C2\C(=O)NC(=O)N2C)o1`, the inhibition was 23.3% (inactive).

Turning to `COc1cccc(N2C(=O)/C(=C\c3cccs3)NC2=S)c1`, the inhibition is -5.28% (inactive).

Turning to `COc1cccc(NCc2ccc([N+](=O)[O-])s2)c1`, the inhibition is -8.01% (inactive).

`COc1ccc(NC(C)C(=O)N/N=C/c2ccc([N+](=O)[O-])s2)cc1` (stereo not given): the inhibition is -5.18% (inactive).

As for `CC1=CN2C(=N)/C(=C/c3ccc([N+](=O)[O-])o3)C(=O)N=C2S1`, the inhibition is -58.2% (inactive).

`COc1ccc(N2C(=O)NC(=O)C2=O)cc1`: the inhibition is -2.2% (inactive).

For `Cc1cc(C)cc(N=Cc2ccc([N+](=O)[O-])s2)c1`, the inhibition was 4.37% (inactive).

For `Cc1cc(-c2ccc(S(=O)(=O)NCc3ccc(F)cc3)cc2)on1`, the inhibition is -4.39% (inactive).

For the molecule `O=C(Cc1ccc(Br)cc1)N/N=C/c1cccnc1`, the inhibition was 1.95% (inactive).

Turning to `CCOC(=O)Cc1csc(SC(C)C(=O)Nc2ccc(NC(C)=O)cc2)n1` (stereo not given), the inhibition was -3.63% (inactive).

Turning to `Cc1ccc(/C=C/C2=NN(Cc3ccccc3Cl)C(=O)CC2)cc1`, the inhibition is -2.71% (inactive).

`O=C(CCC1CCCC1)NCCS(=O)(=O)N1CCN(c2ccccc2)CC1`: the inhibition was -5.17% (inactive).

`Cc1c(C(=O)OCC(=O)N2CC(=O)Nc3ccccc32)oc2ccc(Br)cc12`: the inhibition was -0.83% (inactive).

On to `Cc1cccc(NC(=O)C(=O)NCC2CCCN2S(=O)(=O)c2cccs2)c1` (stereo not given), for which the inhibition was 6.86% (inactive).

`Cc1onc(-c2ccccc2)c1C(=O)OCC(=O)c1ccc[nH]1`: the inhibition was -1.1% (inactive).

As to `COC(=O)NC1CSCC1OC(=O)CN1C(=O)c2ccccc2C1=O` (stereo not given), the inhibition was 1.83% (inactive).

Regarding `NS(=O)(=O)c1ccc(NC(=O)COc2ccc(S(=O)(=O)N3CCCC3)cc2)cc1`, the inhibition was -0.81% (inactive).

As to `O=C1NC(=O)N(c2ccccc2)C1=O`, the inhibition is 0% (inactive).

`O=C1N/C(=C/c2ccc(Br)s2)C(=O)N1c1ccccc1`: the inhibition was -5.43% (inactive).

For the molecule `Cc1ccc(-n2nnnc2CS(=O)(=O)c2ccccc2)c(C)c1`, the inhibition is -5.86% (inactive).

Regarding `C=CCc1ccccc1OCC(=O)OCCNC(=O)c1cccnc1`, the inhibition is 3.9% (inactive).

With `CSc1ccc(CNc2ccc(C)cc2)cc1`, the inhibition was 2.76% (inactive).

On to `Cc1ccc(NCc2ccccc2)cc1`, for which the inhibition is -5.19% (inactive).

Regarding `COc1ccccc1N=c1oc2c(OC)cccc2cc1C(=O)NCc1ccco1`, the inhibition was 12.3% (inactive). In addition, under setting [1], the inhibition amounted to 6.37%.

As for `COc1ccc(OC)c(N=c2oc3c(OC)cccc3cc2C(=O)NCc2ccco2)c1`, the inhibition was -9.6% (inactive). The inhibition under setting [1] is -5.77%.

`O=c1oc2ccccc2c(O)c1C=Nc1cccnc1`: the inhibition was -5.19% (inactive).

In the case of `CN(C)c1cc(Nc2ccc(O)cc2)c([N+](=O)[O-])c2nonc12`, the inhibition was -10.7% (inactive).

For the molecule `CC(=O)Nc1ccc(Nc2cc(N(C)C)c3nonc3c2[N+](=O)[O-])cc1`, the inhibition is -5.29% (inactive).

In the case of `COc1cccc(Nc2cc(N3CCOCC3)c3nonc3c2[N+](=O)[O-])c1`, the inhibition is 2.01% (inactive).

For `O=[N+]([O-])c1ccc(Nc2ccccn2)c([N+](=O)[O-])c1`, the inhibition is -9.54% (inactive).

With `O=[N+]([O-])c1c(Nc2ccc(O)cc2)cc(N2CCOCC2)c2nonc12`, the inhibition was 9.17% (inactive).

In the case of `Nc1cc(Nc2ccccc2)c2nonc2c1[N+](=O)[O-]`, the inhibition is -1.31% (inactive).

In the case of `CC(=O)Nc1ccc(Nc2cc(N3CCOCC3)c3nonc3c2[N+](=O)[O-])cc1`, the inhibition is -6.25% (inactive).

On to `CN(C)c1cc(Nc2cccc(O)c2)c([N+](=O)[O-])c2nonc12`, for which the inhibition is 6.85% (inactive).
